Screening results (PubChem)
The list is not random: actives were taken first. Their share in the collection is about 0.9%.
HIV TAR-Tat – HIV-1 TAR-Tat binding disruption. HIV-1 TAR RNA, Tat peptide displacement FRET; hits give high values. z-score (concentration not given with the values). actives 0.6% (n = 100,000). AID 1259389; active = z-score of 3 or more in at least 2 runs
CDC25B-CDK2 inh – human CDC25B-CDK2/CyclinA binding inhibition. P30305+P24941. HTRF CDC25B-CDK2/CyclinA binding, anti-His/anti-Flag; hits give high values. z-score (concentration not given with the values). actives 0.72% (n = 94,000); in the data active = z-score above about 3.2
The depositor's hits bear a star; . = no result given.

SMILES | HIV TAR-Tat | CDC25B-CDK2 inh
Cc1ccc(Cc2nnc(-c3cc(N)ccc3F)o2)cc1 | 34* | .
O=c1c2cc3c(cc2nc2sc(Nc4cccc(Cl)c4)nn12)OCO3 | 0.98 | -0.16
CC(c1ccccc1)N1CSC2=C(C#N)C(c3cccs3)CC(=O)N2C1 (stereo not given) | 9.8* | 4.4*
COc1ccc(-c2nc(SCC(=O)Oc3ccc(C)c(C)c3)n3[nH]c(=O)cc3n2)cc1 | 3.3 | .
Nc1ccc(-c2nc3c(Cl)c(N)ccc3[nH]2)cc1 | 3.7* | -7.5
Cc1ccc(C)n1-c1sccc1C(=O)NN | . | -1.6
O=CC(C=Nc1ccc(Cl)cn1)[N+](=O)[O-] (stereo not given) | . | 4.3*
Fc1ccc(CNc2ncnc3c2nc2n3CCCCC2)cc1 | -0.21 | .
CC1(C)CC(=O)C2=C(C1)Nc1ccccc1NC2c1ccccc1F (stereo not given) | -14 | -1
COCC(C)NC(=O)c1onc(C)c1Cl (stereo not given) | 1.6 | -0.63
O=C(O)CCC(=O)NNc1nc(-c2ccccc2)c2cc(Br)ccc2n1 | . | -2.2
CCN1CCCC1CNC(=O)c1cnn2c3c(cnc12)CCCC3 (stereo not given) | -0.61 | .
O=c1ccc2ccc(O)cc2o1 | 0.33 | .
Cc1ccc(CNC(=O)Cn2nc(C)n3c(cc4occc43)c2=O)cc1 | 2.1 | 0.57
O=C(c1ccco1)N1CCN(S(=O)(=O)c2ccccc2)CC1 | 0.56 | -0.89
COc1ccc(C2CC(=O)N3CN(c4ccc(OC)cc4OC)CSC3=C2C#N)c(OC)c1 (stereo not given) | -1.7 | 5.7
CN(C)CCCNc1cc(N2CCCC2)c2noc3c2c1C(=O)c1ccccc1-3 | 8.8* | 1.9
Cc1ccc(N2CC(C(=O)Nc3nnc4n3CCS4)CC2=O)cc1 (stereo not given) | 1.1 | .
Cc1c(C(=O)O)sc2ncnc(NCCc3ccco3)c12 | 0.32 | .
CN1CCN(c2cc(Nc3ccc(N(C)C)cc3)c3c4c(onc24)-c2ccccc2C3=O)CC1 | -1.2 | -0.4
N#CC1=C2SCN(c3ccc(F)cc3)CN2C(=O)CC1c1c(F)cccc1Cl (stereo not given) | -0.67 | 1.2
O=C1N(Cc2ccc(Cl)cc2)C2CS(=O)(=O)CC2N1c1ccccc1 (stereo not given) | 1.6 | 1.1
Fc1cc(Br)ccc1Nc1c2c(nc3ncnn13)CCC2 | 1.2 | .
c1ccc(NC2=Nc3scc[n+]3[B-](c3ccccc3)(c3ccccc3)S2)cc1 | . | -1.9
Cc1ccc(CS(=O)(=O)c2ncc(Cl)c(C(=O)Oc3ccc(C)cc3)n2)cc1 | -0.27 | -1.3
SMILES | HIV TAR-Tat | CDC25B-CDK2 inh
CC(Sc1nnc(-c2ccncc2)o1)C(=O)Nc1ccc2c(c1)OCCO2 (stereo not given) | 1.3 | 11*
Cc1ccc2nc(-n3nc(C)c4c3NC(=O)CC4c3cc(Br)ccc3F)sc2c1 (stereo not given) | 0.73 | .
Cc1nc(NC2=NCN(Cc3ccco3)CN2)nc2ccccc12 | 1.8 | -1.2
COc1ccc(NC(=O)Nc2nnc(COc3ccccc3F)s2)cc1 | 1.2 | 4.7*
Cc1ncc(CCCCN(C)C)c2c1[nH]c1ccccc12 | 3.7 | 1.1
N#CC1=C2SCN(C3CCCC3)CN2C(=O)CC1c1ccc(F)cc1 (stereo not given) | 0.82 | 4*
CC(=O)Nc1ccc(-n2nncc2-c2ccco2)cc1 | 1.3 | .
COc1ccc(C2CC(=O)N3CN(c4ccc(C)c(C)c4)CSC3=C2C#N)c(OC)c1 (stereo not given) | -1.4 | 3.7*
CCC(C)Nc1sc(S(C)(=O)=O)nc1S(=O)(=O)c1ccc(Cl)cc1 (stereo not given) | 0.98 | -0.34
Cc1nc(N(C)C)cc(N2CCN(S(=O)(=O)c3cc(C)c(C)cc3C)CC2)n1 | 0.13 | -1.3
CCOc1ccc(Nc2nc(-c3ccccn3)cs2)cc1 | . | 19*
O=C1CC(=O)Nc2cc(S(=O)(=O)Nc3ccc4c(c3)OCO4)ccc2N1 | 18* | .
Cc1oc2ccc(NS(=O)(=O)c3ccccc3)cc2c1C(=O)O | 18* | -0.14
O=C(C1COc2cc(S(=O)(=O)N3CCc4ccccc43)ccc2O1)N1CCOCC1 (stereo not given) | 0.15 | .
Cc1cc(C)cc(Nc2cc(C)ncn2)c1 | 0.03 | -1.2
O=S1(=O)C[C@H](N2CCOCC2)[C@@H](S(=O)(=O)c2ccc(Cl)cc2)C1 | 0.58 | -2.1
CCC(=O)Nc1ccc2nc(SCC(N)=O)sc2c1 | -0.15 | -1.7
CNc1nc2cccnc2s1 | . | 8.2*
O=C1c2ccccc2-c2onc3c(N4CCN(C5CCCCC5)CC4)cc(NCc4ccco4)c1c23 | -5.6 | 1.4
COc1cc(-c2coc3cc(OC)c(OC)c(OC)c3c2=O)cc(OC)c1OC | 3.2 | .
CC(C)c1ccc2c(c1)[C@@H]1C=CC[C@@H]1[C@H](c1ccc(C(=O)O)cc1)N2 | . | -0.29
CCOC(=O)Cn1c(=O)oc2cc(S(=O)(=O)N3CCCCC3)ccc21 | -0.5 | -0.36
CCOC(=O)Cc1cc(=O)n2[nH]c(-c3ccco3)nc2n1 | 1.8 | 13*
CN1CSC2=C(C#N)C(c3cccc(OCc4ccccc4)c3)CC(=O)N2C1 (stereo not given) | -1.9 | 3.4*
CC(C)CCn1c(SCc2ccc(F)cc2)nc2nccnc2c1=O | 0.65 | -1.2
SMILES | HIV TAR-Tat | CDC25B-CDK2 inh
CCC(=O)OCCNc1cc(N2CCN(C)CC2)c2noc3c2c1C(=O)c1ccccc1-3 | -1.2 | -1.5
COc1cc(/C=C/C(=O)CC(=O)/C=C/c2ccc(O)c(OC)c2)ccc1O | 15* | .
COc1cccc(-c2noc(NCc3cccs3)n2)c1 | -1.4 | .
O=C(O)/C=C/C(=O)Nc1ccc2c(c1)C(=O)c1ccccc1C2=O | . | 6.1*
CCCCN(Cc1ccco1)C(=O)c1nn(C)c2c1COc1ccccc1-2 | 0.59 | -0.93
COc1ccccc1N1CSC2=C(C#N)C(c3ccc(SC)cc3)CC(=O)N2C1 (stereo not given) | -1.4 | 4.6*
COc1cc(-c2onc3ccc(Cl)cc23)ccc1O | . | -1.4
O=C1c2ccccc2-c2onc3c(N4CCCCC4)cc(NCCO)c1c23 | 23* | 12
Nc1nc(-c2ccccc2Cl)nn1C(=O)c1cccc(Cl)c1 | -0.56 | -1
N#Cc1cc2c(nc1SCC(=O)Nc1cccc(Cl)c1)CCCC2=O | 0.81 | -3.3
COc1cccc(Nc2cc(N3CCN(C)CC3)c3noc4c3c2C(=O)c2ccccc2-4)c1 | 0.5 | 11*
COc1ccc(Cl)cc1Nc1ncnc2sc(C(=O)O)c(C)c12 | 3.9* | .
COC(=O)C1=C(C)Nc2[nH]c(=O)[nH]c(=O)c2C1c1ccc(Br)cc1 (stereo not given) | 1.1 | 3.6*
Cc1cc(C)c2[nH]c(CN(C)Cc3ccc(F)cc3)cc(=O)c2c1 | 0.72 | .
CCOC(=O)C1=C(C(=O)OCC)SC(=C2C(=S)C(C)(C)Nc3cc(C)ccc32)S1 | -0.02 | 17*
COc1cc(OC)cc(C(=O)Nc2noc3ccccc23)c1 | 0.69 | -1.3
Cn1c(C(=O)O)c(CC(=O)NC2CCCCCC2)c2ccccc21 | . | 0.21
N#C/C=C/c1ccc(Cl)cc1Cl | . | -0.8
CCCN1CCN(c2cc(NCCO)c3c4c(onc24)-c2ccccc2C3=O)CC1 | 2.9 | -3.6
CCC(=O)N1CCc2cc(Br)cc(S(=O)(=O)NCCN3CCCCC3C)c21 (stereo not given) | . | 3.4
